Test results published in PubChem BioAssay AID757 (NMMLSC, 2007).
Among all 190,000 compounds or so, about 520 (0.27%) were called active. Inconclusive results (about 2%) are left out. The entries come from a sample that favours actives as a whole. Values without a mark were called inactive.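 Rule for the calls: active = GTP binding activity at least 20 points away from the 100% control level, either lower or higher; inconclusive = compound flagged as likely green fluorescent, judged across all proteins; inactive = the rest.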

Target: Ras-related C3 botulinum toxin substrate 1 (Homo sapiens) (UniProt P63000)
Assay: wildtype Rac1 GTP binding modulators, primary screen, biochemical, GST-Rac1 beads, flow cytometry, multiplex (AID 757)
Conditions: fluorescent GTP binding, at 10 µM, actives lie on both sides, 0 = cold GTP competed, 100 = untreated

First: Cn1ncc(N2CCN(S(=O)(=O)c3ccc(Br)cc3)CC2)c(Cl)c1=O
Second: O=C(c1ccc(N2CCOCC2)c([N+](=O)[O-])c1)N1CCN(S(=O)(=O)c2cccs2)CC1
The GTP binding activity (% of control) of the first is higher: 99% for the first, 96% for the second.

First: CCc1ccccc1NC(=O)CN(c1ccc(OC)cc1OC)S(=O)(=O)c1ccccc1[N+](=O)[O-]
Second: CN(c1ccc(OCC(=O)OCC(=O)Nc2cccc([N+](=O)[O-])c2)cc1)S(=O)(=O)c1ccc(F)cc1
The GTP binding activity (% of control) of the first is lower: 100% for the first, 101% for the second.

Going from `O=C(NNC(=S)Nc1ccccc1)c1cccc(S(=O)(=O)N2CCOCC2)c1` to `O=C(Nc1ccccc1)N1CCN(C(=O)Nc2ccccc2)CC1`, the GTP binding activity (% of control) falls from 96% to 94%.

Compared with `O=C(CSc1ccsc1[N+](=O)[O-])N1CCCCC1`, `CCOC(=O)c1ccc(NC(=S)N2CCCC2)cc1` is lower in GTP binding activity (% of control): 102% for the first, 96% for the second.

First: CCOc1ccc(S(=O)(=O)Nc2nccs2)cc1
Second: CSCC(NS(=O)(=O)c1ccc(C)cc1)C(=O)O (stereo not drawn)
The GTP binding activity (% of control) of the first is lower: 94% for the first, 104% for the second.

Going from `O=C(Nn1cnc2ccccc2c1=O)c1ccc([N+](=O)[O-])cc1Cl` to `O=[N+]([O-])c1cccc(Nc2c3ccccc3nc3ccccc23)c1`, the GTP binding activity (% of control) falls from 96% to 93%.

Compared with `Cc1cnc(C(=O)N2CCCC(C(=O)c3ccc(C(F)(F)F)cc3)C2)cn1` (stereo not drawn), `O=C(c1ccc(F)cc1)N1CCCC(c2nc(-c3cccs3)no2)C1` (stereo not drawn) is lower in GTP binding activity (% of control): 100% for the first, 99% for the second.

Compared with `CCC1SC(CC)C(=O)N(CC(=O)NC2CCCCC2)C1=O` (stereo not drawn), `O=C(NC1CCCCC1)C1CCCN(S(=O)(=O)c2ccc(Br)s2)C1` (stereo not drawn) is higher in GTP binding activity (% of control): 99% for the first, 100% for the second.

Going from `COCCNC(=S)N1CCC(NC(=O)C23CC4CC(CC(C4)C2)C3)CC1` to `CCCNC(=S)N1CCCC(c2nc3ccccc3[nH]2)C1` (stereo not drawn), the GTP binding activity (% of control) falls from 104% to 97%.

Compared with `Nc1ccc(-c2sc(N)nc2-c2ccccc2)cc1`, `C/C(=N\OC(=O)c1ccccc1)c1c(C)nc2cc(C)ccn12` is lower in GTP binding activity (% of control): 98% for the first, 85% for the second.

First: CC1CCC2(CC1)NC(=O)N(Cc1nnc(-c3cccs3)o1)C2=O (stereo not drawn)
Second: Cc1ccc(N(C(=O)Cc2cccs2)C(C(=O)NCC2CCCO2)c2ccncc2)cc1 (stereo not drawn)
The GTP binding activity (% of control) of the first is lower: 94% for the first, 108% for the second.

Compared with `CCN(CCCNC(=O)CCn1c(=O)[nH]c2ccsc2c1=O)c1ccccc1`, `Cc1cc(NC(=O)CN2C(=O)NC(CCc3ccccc3)C2=O)no1` (stereo not drawn) is higher in GTP binding activity (% of control): 99% for the first, 100% for the second.

Going from `O=C(N1CCCCC1)N1CCN(C(=O)N2CCCCC2)CC1` to `CC(=O)c1cc(C#N)c(N2CCCCC2)nc1C`, the GTP binding activity (% of control) falls from 98% to 97%.

Compared with `CCOc1ccc(CN2CCN(Cc3ccon3)CC2CCO)cc1` (stereo not drawn), `OCCC1CN(Cc2ccc(Oc3ncccn3)cc2)CCN1CCc1ccccc1` (stereo not drawn) is lower in GTP binding activity (% of control): 99% for the first, 98% for the second.

Going from `COC(=O)c1c(C(=O)OC)c(-c2cccc(C)c2)n2c1CS(=O)C2` (stereo not drawn) to `Cc1cccc(NC(=O)c2cccc(C(F)(F)F)c2)c1`, the GTP binding activity (% of control) rises from 95% to 98%.

Compared with `CCC1CO/C(=C(\C(=C(Cl)Cl)N2CCOCC2)[N+](=O)[O-])N1` (stereo not drawn), `Cc1nn(CC(=O)Nc2ccc3c(c2)OCO3)c(C)c1[N+](=O)[O-]` is lower in GTP binding activity (% of control): 101% for the first, 100% for the second.

Compared with `CC(C)NC(=O)c1ccc(Cl)cc1Cl`, `CCOc1ccc(NC(=O)NNC(=O)c2ccc(Cl)cc2Cl)cc1` is lower in GTP binding activity (% of control): 103% for the first, 96% for the second.

First: CCOC(=O)CSC1=N/C(=C/c2ccc(-n3cncn3)cc2)C(=O)N1C(C)=O
Second: CCOC(=O)Cc1ncccc1C(=O)Nc1ccc(OC)cc1
The GTP binding activity (% of control) of the first is lower: 96% for the first, 100% for the second.

Going from `CCC(CC)c1nnc(NC(=O)c2nn(C)c(=O)c3ccccc23)s1` to `CCCCCc1nnc(NC(=O)c2ccc(=O)n(C)n2)s1`, the GTP binding activity (% of control) rises from 96% to 101%.

First: COc1cc(COCC(O)CN2CCN(Cc3ccc4c(c3)OCO4)CC2)cc(OC)c1OC (stereo not drawn)
Second: COc1ccc(C2(CNC(=O)Cc3ccc(OC)c(OC)c3)CCCC2)cc1
The GTP binding activity (% of control) of the first is higher: 102% for the first, 97% for the second.

Going from `Cc1cc(OCCCN2CCN(Cc3ccccc3)CC2)ccc1[N+](=O)[O-]` to `CCOC(=O)N1CCN(Cc2nc(Cc3cccc(C(F)(F)F)c3)no2)CC1`, the GTP binding activity (% of control) rises from 85% to 99%.

Compared with `CN(CC(=O)N1CCN(c2ccccc2)CC1)S(=O)(=O)c1cccs1`, `CN1C(=O)/C(=C/c2ccc(C(=O)NC3CCCC3)cc2)Oc2ccccc21` is lower in GTP binding activity (% of control): 101% for the first, 99% for the second.

First: Cc1cc(C)nc(/N=C2\NC(=O)CC(C(=O)O)N2c2ccc(Cl)cc2Cl)n1 (stereo not drawn)
Second: CCn1c(CSc2nc(C)cc(C)n2)nnc1SCC(N)=O
The GTP binding activity (% of control) of the first is higher: 96% for the first, 95% for the second.

`COc1cccc(CN(C)CC(=O)NCc2ccccc2Cl)c1OC` and `COc1ccc(/C=C/C(=O)Nc2cccnc2)cc1OC` are the same in GTP binding activity (% of control): 98% for the first, 98% for the second.

Going from `COc1cc(/C=N/Nc2ccc(C)cc2)cc(Br)c1O` to `O=C(O)COc1ccc(/C=N/O)cc1Br`, the GTP binding activity (% of control) falls from 97% to 92%.

Compared with `CCCCNC(=O)C1(c2ccc(OC)cc2)CCOCC1`, `CCc1ccc(Oc2nc([N+](=O)[O-])nn2C)cc1` is lower in GTP binding activity (% of control): 108% for the first, 98% for the second.

First: COC(=O)Cn1cc(/C=C/[N+](=O)[O-])c2ccccc21
Second: CC(C)C(C)(C#N)NC(=O)CSc1nncn1-c1ccccc1 (stereo not drawn)
The GTP binding activity (% of control) of the first is lower: 93% for the first, 104% for the second.

Compared with `C/C(=N\OCC(=O)Nc1ccc(Br)cc1)c1cccs1`, `COc1ccc(C)cc1-n1nnnc1SCc1nc2ccccc2c(=O)[nH]1` is higher in GTP binding activity (% of control): 93% for the first, 98% for the second.

First: O=C(NCc1ccco1)c1nn2cccnc2c1Cl
Second: O=C(CCC(=O)NNc1nc2ccccc2c2nc(-c3ccccc3)nn12)NCCCN1CCCC1=O
The GTP binding activity (% of control) of the first is higher: 99% for the first, 96% for the second.

First: Cc1c(CN2CCCCC2)c(O)n(CCO)c(=O)c1C#N
Second: Cc1noc(C)c1CCC(=O)O
The GTP binding activity (% of control) of the first is lower: 94% for the first, 97% for the second.

With `Nc1[nH]c(=S)nc2nc(-c3ccccc3)c(-c3ccccc3)nc12` the GTP binding activity (% of control) was 79% (active).
In the case of `COc1cc(/C=N/NC(=S)Nc2cccnc2)cc(OC)c1O`, the GTP binding activity (% of control) is reported as 77% (active).
In the case of `COc1ccc(C2(CNC(=O)C(c3ccccc3)c3ccccc3)CCOCC2)cc1OC`, the GTP binding activity (% of control) is reported as 123% [activator] (active).
